In PubChem BioAssay AID1259313 (Sanford-Burnham Center for Chemical Genomics, 2017):
Out of some 340,000 compounds screened, about 8,500 (2.5%) were called active. This is one part of a sample in which actives are shown more often than they occur.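 Rule for the calls: active = melting temperature shift of at least 10% of the positive control shift, at one fixed dose; inactive = the rest.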

Test system: Glutamate receptor ionotropic, NMDA 3A (GRIN3A) ligand-binding domain
Experiment: binders of NR3A ligand-binding domain, primary screen, biophysical, differential scanning fluorimetry, uHTS (AID 1259313)
Details: NR3A LBD differential scanning fluorimetry, at 25 µM, active compounds read high, 0% = protein alone, 100% = glycine-bound protein

Tm shift relative to glycine control, inactive:
O=C(CN(CC1CCCO1)C(=O)CNS(=O)(=O)c1ccc(Cl)cc1)NCc1ccccc1 (stereo unspecified) 2.76%
CCOc1cc(/C=C(/C#N)c2ccc(Cl)cc2)cc(Cl)c1OCC(=O)O -1.37%
O=C(O)/C=C\C(=O)Nc1ccc(OCc2ccccc2)cc1 -0.88%
COC(=O)C1=C(Nc2ccc(C)cc2)C=C(C)C(C(=O)OC)C1c1ccc(F)cc1 (stereo unspecified) 2.17%
O=C(CNC(=O)[C@@H]1Cc2ccccc2CN1)NC1CCCCC1 -12.5%
O=C(CC1C(=O)NCCN1C(=O)c1ccc([N+](=O)[O-])cc1)Nc1cccc(Cl)c1 (stereo unspecified) 0.67%
COC(=O)c1ccc(NC(=O)c2ccccc2NS(=O)(=O)c2ccccc2)cc1 2.17%
CCOc1ccc(NC(=O)CN(C)C(=O)COc2cccc(CC)c2)cc1OCC 3.14%
CC(C)NS(=O)(=O)c1ccc(NC(=O)c2cccnc2)cc1 0.24%
C=CCn1cnc2scc(-c3ccccc3)c2c1=O 5.11%
CC(=O)c1cccc(NC(=S)N2CCN(S(C)(=O)=O)CC2)c1 -1.28%
CCCNC(=O)CSc1nc(Cc2ccccc2)nc2ccccc12 -0.71%
CCOC(=O)c1sc(NC(=O)c2sc(C)nc2C)nc1C 3.53%
CCc1ccc(Oc2coc3cc(O)ccc3c2=O)cc1 -1.09%
Cc1c(NC(=S)NC(=O)CCc2ccccc2)c(=O)n(-c2ccccc2)n1C -3.07%
O=C(CC1C(=O)NCCN1CC(c1ccccc1)c1ccccc1)NCC1CCOCC1 (stereo unspecified) 3.8%
O=C(COC(=O)c1c2c(nc3ccccc13)CCCC2)c1ccc(Br)s1 -4.51%
CC(NC(=O)c1ccccc1SCC(=O)N1CCCC1)c1ccccc1 (stereo unspecified) 1.13%
O=C1NC(c2ccccc2)Cc2ccncc21 (stereo unspecified) 0.42%
Cc1ccc2nc(C)c3c(c2c1)N(c1ccccc1)CC3 -1.71%
O=C(CSc1nn(-c2ccc(F)cc2)c(=S)s1)NC1CCS(=O)(=O)C1 (stereo unspecified) -1.94%
COc1ccc(Nc2ncnc3sc(C)cc23)cc1 -17.1%
COc1cc(OC)cc(C(=O)NCC(=O)N2CCCCCCC2)c1 3.22%
COC(=O)C1(C)NC(c2ccc(C)cc2)C2C(=O)N(c3ccc(F)cc3)C(=O)C21 (stereo unspecified) 2.13%
CCCCNC(=O)CSc1nc2ccc(NC(=O)CSc3nnc(N)s3)cc2s1 1.91%
CCn1c(=S)sc2c(=O)n(CC(=O)Nc3ccc(OC)cc3)c(C)nc21 -1.05%
CCOc1ccc2nc(NC(=O)CSc3nc4c(c(=O)n(C)c(=O)n4C)n3CC)sc2c1 1.39%
O=C(NCc1ccccc1)C(c1ccccc1)N(C(=O)c1csnn1)c1ccc(F)cc1 (stereo unspecified) -0.6%
O=C(NCCS(=O)(=O)N1CCN(c2ccccc2)CC1)c1ccco1 2.13%
O=C(c1ccccc1)C(Cn1cncn1)C(Sc1ccccc1)c1ccccc1 (stereo unspecified) 0.35%
CCOC(=O)N1CCN(C(=O)c2cn(C)c3ccc(S(=O)(=O)N(CC)CC)cc3c2=O)CC1 0%
COc1ccc(NC(=O)NC2CC3CCCC(C2)N3Cc2ccccc2)cc1 (stereo unspecified) 0%
CCN(C(=O)CSc1nnc(-c2ccc(OC(F)F)cc2)n1N)C1CCS(=O)(=O)C1 (stereo unspecified) 0.42%
COc1cccc(/C=C/C(=O)Nc2ccc3c(c2)OCCO3)c1 2.64%
Cc1cc(/C=C2/NC(=O)NC2=O)c(C)n1-c1cccnc1 -4.95%
C/C(=N\Nc1ccc(Cl)nn1)c1ccccc1O -6.71%
Cc1nc2cc(NC(=O)Nc3cccc(F)c3)ccc2n1C -0.72%
CCN(CC(=O)NC(C)C)C(=O)c1cc(S(=O)(=O)N2CCCCC2)ccc1N1CCCCC1 -0.99%
CNc1ccc(SC#N)cc1 -0.62%
Cc1cc(Cl)ccc1N1C(=O)CC(SCCC(=O)O)C1=O (stereo unspecified) 2.57%
O=c1ccn([C@@H]2O[C@H](CNS(=O)(=O)c3cc4ccccc4s3)[C@@H](O)[C@H]2O)c(=O)[nH]1 -1.03%
O=C(Nc1ccc(CSc2ccccc2)cc1)c1ccc(CN2CCOCC2)cc1 -2.35%
CC(=O)NS(=O)(=O)c1ccc(NC(=O)/C=C/c2ccccc2Cl)cc1 -4.31%
CC(=NNC(=S)N1CCCCCC1)c1ccccn1 1.26%
O=C(CCS(=O)(=O)c1ccc(Br)cc1)NCCc1ccc(Cl)cc1 0.18%
COc1cc(CC(=O)Nc2nc(-c3ccc(F)c(F)c3)cs2)cc(OC)c1OC -3.34%
COc1ccccc1C(=O)NC(=O)COC(=O)C1CC1 -1.81%

Tm shift relative to glycine control, active:
Cc1[nH]c2ccccc2c1C(=O)COC(=O)c1c(-c2ccccc2)noc1C 18.8%
CCOC(=O)c1ccc(NC(=O)c2c(NCc3ccccc3)[nH]c(=O)[nH]c2=O)cc1 14.9%
O=C(NNc1c2ccccc2nc2ccccc12)c1cc2ccccc2cc1O 30.2%
Cc1ccc(SCc2c(C(=O)N/N=C/C3CC=CCC3)nnn2-c2nonc2N)cc1 (stereo unspecified) 85.4%
Cc1ccc(-c2nn(-c3ccccc3)cc2C(=O)Nc2cccc(S(=O)(=O)N3CCOCC3)c2)cc1 10.7%
O=C(CSc1ccccc1)Nc1ccc(C(=O)Nc2cccc(O)c2)cc1 29.4%
Cc1ccc(NC(=O)CC2S/C(=N/N=C3\CCCc4ccccc43)NC2=O)cc1 (stereo unspecified) 25.5%
Cc1nc2ccccc2nc1N/N=C/c1ccc(O)cc1O 34.3%
CC(Sc1nc2cc(Cl)ccc2s1)C(=O)Nc1ccc2c(c1)OCO2 (stereo unspecified) 17.5%
COCCNC(=O)c1onc(CSc2cccc(C)c2)c1C(=O)O 18.5%
Cc1cccc(N=C2NC(=O)/C(=C/c3cn(C)c4ccccc34)S2)c1 26.7%
CC(C)=CCCC1(C)C=Cc2c(ccc3c2[nH]c2cc(O)c(C)cc23)O1 (stereo unspecified) 22.5%
COc1cccc(CNC(=O)c2nnn(CC(=O)Nc3cc(C)ccc3C)c2N)c1 11.9%
NS(=O)(=O)c1ccc(N=Nc2c(O)[nH]c3ccc(Br)cc23)cc1 23.4%
